Laboratory results from PubChem BioAssay (Tox21).
Inconclusive results are not listed. A call without a number means that no potency is given here. Unmarked numbers belong to inactive results. Activity calls are given as the source filed them. The call rests on the fitted dose curve.

Experiment: qHTS assay to identify small molecule agonists of H2AX - cell viability counter screen (AID 1224847); further: nearly all actives have a fitted effect of over 30% in size; on activity change, negative = cytotoxicity: top concentration of the series differs between compounds
Settings: CHO-K1 viability, CellTiter-Glo luminescence, 3 h; series mostly up to 154 µM
From the text: National Center for Advancing Translational Sciences [NCATS]
NIH Chemical Genomics Center [NCGC]
U.S. Environmental Protection Agency [EPA]
National Institutes of Environmental Health Sciences [NIEHS]
National Toxicology Program [NTP]
U.S. Food and Drug Administration [FDA]
HTRF phospho-H2AX (Ser139) assay (Cisbio Bioassays, US) enables the quantitative detection of the histone variant H2AX when phosphorylated on serine 139. When double-stranded DNA breaks, either by ionizing radiation or endogenous physiological processes, H2AX becomes phosphorylated at Ser139. This phospho-Ser139 serves as a sensitive biomarker for the detection of such breaks, localizing the site of DNA repair. So, HTRF phospho-H2AX Ser139 is a pertinent assay to study genome stability, the cell cycle, DNA repair, and it serves as a biomarker for cancer, and to understand aging. Wild type CHO-K1 cells were used to identify the inducers of Phospho-H2AX Ser 139 from the Tox21 compound collections. Also cytotoxicity of the Tox21 10K compound library against the CHO-K1 cell line was tested by measuring the cell viability using CellTiter-Glo assay (Promega, Madison, WI).
Tox21 Assay Protocol Summary:
The CHO-K1 cells suspended in culture medium containing 10% FBS were dispensed at 1000 cells/ 3 ul/well in 1536-well white wall/solid bottom plates (Greiner Bio-One North America, NC) using a Multidrop Combi (Thermo Fisher Scientific Inc., Waltham, MA). After the assay plates were incubated at 37C overnight, 23 nl of compounds at 15 concentrations (from 5-48 columns) or positive control (from 1 to 4 columns) were transferred to the assay plates using a Pintool station (Wako, San Diego, CA) into each well resulting in a final DMSO concentration of 0.76%. After 3hr incubation at 37C, 3 uL/well CellTiter-Glo luminescent cell viability reagent (Promega Corporation, Madison, WI) was added using a Flying Reagent Dispenser (FRD) (Aurora Discovery, CA). After incubation at room temperature for 30 min, the luminescence intensity was read using a ViewLux plate reader (PerkinElmer, Waltham, MA).
Potency means the concentration at half of the fitted maximal effect.

Row | SMILES | Potency | activity change, negative = cytotoxicity
1 | CC(=O)c1ccc(C)cc1 | inactive | –
2 | C=C(C)C(=O)OCCC(C)OC(=O)C(=C)C (stereo not given) | inactive | –
3 | CCC(=O)Nc1cccc(N)c1 | inactive | –
4 | CCC(=O)/C=C/c1ccc(OC)cc1 | inactive | –
5 | C1CCCCCCCCCCC1 | – | 0.456% [at 31.6 µM]
6 | CCN(CC)S(=O)(=O)c1ccc(C(=O)O)cc1 | inactive | –
7 | Fc1ccccc1-c1ccccc1 | inactive | –
8 | CC(O)CN(CCCN(C)C)CCCN(C)C (stereo not given) | inactive | –
9 | COC(=O)C1=C(C)NC(C)=C(C(=O)OCC(C)=O)C1c1ccccc1[N+](=O)[O-] (stereo not given) | inactive | –
10 | C=CCOCC(O)CS(=O)(=O)O (stereo not given) | inactive | –
11 | O=Cc1ccccc1[N+](=O)[O-] | inactive | –
12 | COCCOC(=O)CC#N | inactive | –
13 | CC(=O)NC(Cc1ccccc1)C(=O)O (stereo not given) | inactive | –
14 | CC(C)COC(=O)c1ccccc1O | inactive | –
15 | Cc1ccc(N)cc1[N+](=O)[O-] | inactive | –
16 | OCCN1C[C@H](O)[C@@H](O)[C@H](O)[C@H]1CO | inactive | –
17 | CSc1nc(NC2CC2)nc(NC(C)(C)C)n1 | inactive | –
18 | CC(C)(O)Cc1ccccc1 | inactive | –
19 | OCCCCCCO | inactive | –
20 | CC(C)[C@H](N)C(=O)OCCOCn1cnc2c(=O)[nH]c(N)nc21 | inactive | –

Row | SMILES | Potency | activity change, negative = cytotoxicity
21 | CC1(C)SC(C)(C)SC(C)(C)S1 | inactive | –
22 | COc1nc(C)nc(N)n1 | inactive | –
23 | CC(C)c1ccc2oc3nc(N)c(C(=O)O)cc3c(=O)c2c1 | inactive | –
24 | NC(=O)CCCCC1CCSS1 (stereo not given) | inactive | –
25 | C=CCn1c(=O)n([C@@H]2O[C@H](CO)[C@@H](O)[C@H]2O)c2nc(N)[nH]c(=O)c21 | inactive | –
26 | CC(CCO)CCCC(C)(C)O (stereo not given) | inactive | –
27 | CCCOc1ccccc1-c1nc2n[nH]nc2c(=O)[nH]1 | inactive | –
28 | O=[N+]([O-])c1ccc(Oc2ccc([N+](=O)[O-])cc2)cc1 | inactive | –
29 | NC(=O)c1ncn([C@@H]2O[C@H](CO)[C@@H](O)[C@H]2O)c1N | inactive | –
30 | CO[Si](CCCNCCC[Si](OC)(OC)OC)(OC)OC | inactive | –
31 | CCC(C)(C)C1CCC(OC)CC1 (stereo not given) | inactive | –
32 | CCO[Si](C)(OCC)OCC | inactive | –
33 | CCCc1ccc(N)cc1 | inactive | –
34 | C/C=C1\C(=O)C[C@H]2[C@@H]3CCC4=CC(=O)CC[C@]4(C)[C@H]3CC[C@]12C | 55.5 µM (active) | –
35 | CC(C)(O)c1ccccc1 | inactive | –
36 | CN(C)C(=O)Nc1ccccc1 | inactive | –
37 | CC(C)=CCC/C(C)=C/C(=O)O | inactive | –
38 | CC(C)CCOC(=O)CC(C)C | inactive | –
39 | CCCCCCC(CCCCCCCCCCC(=O)OCC(COC(C)=O)OC(C)=O)OC(C)=O (stereo not given) | inactive | –
40 | CC(=O)OC(C)(C)C | inactive | –
